# The list is not random: actives were taken first. Their share in the collection is about 2.3%.
# CHO-K1 Ca antag = M1 antagonist counterscreen hit in parental CHO-K1 cells; 0.6% of 360,000 active; AID 602250; ATP-induced calcium, Fluo-8 fluorescence; inhibition, % at 3 µM;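 active means inhibition above a per-plate cutoff, the plate's mean sample inhibition plus 3 SD, cut at about 24% in these data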
# M1 antag = blocks human M1 muscarinic receptor | P11229 | CHO-K1 hM1, Fluo-8 calcium fluorescence, ACh EC80 antagonist | inhibition, % at 3 µM | 1.3% of 360,000 active;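 active means percent inhibition above its own plate's cutoff, namely the mean of that plate's compound wells plus 3 SD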;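 further: peak over basal fluorescence ratio during 140 s after agonist addition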
# Target sequence (P11229 whole entry, looked up): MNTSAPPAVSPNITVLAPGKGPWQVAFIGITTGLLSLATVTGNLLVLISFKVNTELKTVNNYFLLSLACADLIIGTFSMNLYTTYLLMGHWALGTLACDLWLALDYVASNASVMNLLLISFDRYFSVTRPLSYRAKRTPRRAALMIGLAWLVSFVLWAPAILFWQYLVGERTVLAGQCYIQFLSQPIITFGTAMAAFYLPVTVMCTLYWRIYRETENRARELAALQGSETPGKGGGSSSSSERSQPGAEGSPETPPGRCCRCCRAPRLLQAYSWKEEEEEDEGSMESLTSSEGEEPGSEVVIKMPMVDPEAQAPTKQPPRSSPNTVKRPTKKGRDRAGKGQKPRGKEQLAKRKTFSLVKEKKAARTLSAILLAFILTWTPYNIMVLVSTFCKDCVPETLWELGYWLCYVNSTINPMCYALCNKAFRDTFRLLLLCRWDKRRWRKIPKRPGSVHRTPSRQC
# M1 ag parental = M1 agonist counterscreen hit in parental CHO-K1 cells | Fluo-8 calcium fluorescence; scaled to maximal ATP response, vehicle zero | activation, % at 3 µM | 0.48% of 360,000 active; in the data active means activation above about 15%;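 further: untransfected CHO-K1 host cells lacking M1 receptor as counterscreen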
# M1 PAM = human CHRM1 positive allosteric modulation. P11229. CHO-K1 hM1, Fluo-8 calcium fluorescence, ACh EC20; 0% = ACh EC20, 100% = maximal ACh. activation, % at 3 µM. 0.088% of 360,000 active. AID 588819; in the data active means activation above about 19%, passing the limit was not always enough
# M1 PAM parental = nonselective activator or artifact in parental CHO-K1 calcium assay | ATP EC20, Fluo-8 calcium fluorescence; 0% at ATP EC20, 100% at ATP max | activation, % at 3 µM | 0.02% of 360,000 active;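 active means activation above the run cutoff, the mean activation of all test compounds plus 3 SD, cut at about 40% in these data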;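 further: peak over basal fluorescence ratio in a 140 s read after ATP addition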
# M1 ag = agonists of human M1 muscarinic receptor; P11229; CHO-K1 hM1, Fluo-8 calcium fluorescence, agonist mode; 0% DMSO, 100% acetylcholine EC100; activation, % at 3 µM; 0.33% of 360,000 active;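 active means activation above the run's mean compound activation plus 3 SD, cut at about 16% in these data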;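 further: peak over basal fluorescence ratio within a 140 s kinetic read after compound addition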
# Numbers stand for hits; . = inactive; / = no result given.
SMILES,CHO-K1 Ca antag,M1 antag,M1 ag parental,M1 PAM,M1 PAM parental,M1 ag
COc1ccc(NC(=O)c2cccnc2)c(OC)c1,27,.,.,.,.,.
CCOc1ccc(NCc2cccn2-c2nnc(N3CCC(C(=O)NCCCN4CCCCC4C)CC3)s2)cc1 (stereo not drawn),.,53.5,.,.,.,.
O=C(O)c1ccc(CN2C[C@@H](CO)O[C@@H](n3cnc4c(NCc5ccc(F)cc5)ncnc43)C2)cc1,.,.,.,.,.,.
CN(Cc1ccccc1)c1nc2c(c(=O)n(C)c(=O)n2C)n1CCCc1ccccc1,.,34,.,.,.,.
CCOc1ccccc1C1C(C(N)=O)=C(C)Nc2nc(CCCO)nn21 (stereo not drawn),26.7,.,.,.,.,.
O=C1CC(c2ccco2)CC2=C1C1c3ccccc3C(=O)N1c1ccccc1N2 (stereo not drawn),.,.,.,.,.,.
COC(=O)C1=C(C)N(Cc2ccccc2)C(=NCc2ccccc2)N[C@H]1c1cccc(C(F)(F)F)c1,.,.,20.6,.,.,.
Cn1ccc2c(-c3cccc4ccccc34)cc3c(c21)C1CCC3C1 (stereo not drawn),37.8,.,.,.,.,.
Cc1cccc(N2C(=O)CC(N3CCN(Cc4ccc5c(c4)OCO5)CC3)C2=O)c1 (stereo not drawn),.,34.8,.,.,.,.
O=C(Nc1ccc2c(c1)OCCO2)C(C1CC1)N1CCN(c2ccc(C(F)(F)F)cn2)CC1 (stereo not drawn),.,.,.,.,.,.
Cc1ccc(NC(=O)CCn2c(=O)c3cccn3c3ccccc32)cc1C,.,.,.,.,.,.
N#C/C(=C(/O)CN1CCOCC1)c1nc(-c2ccccc2)cs1,.,.,.,.,.,.
CCN(CC)S(=O)(=O)c1ccc2c(c1)N(CC(=O)Nc1cccnc1Cl)C(=O)CO2,.,.,.,.,.,.
CCn1c(=O)cc(SCC(=O)N2CCN(c3ccccc3F)CC2)c2ccccc21,.,.,.,.,.,.
S=c1[nH]nc(-c2ccncc2)n1/N=C/C=C/c1ccco1,.,.,.,.,.,.
CCCCCC[N+](C)(C)CCSSCC[N+](C)(C)CCCCCC,.,.,.,.,.,.
COc1cccc(C(O)c2nc(-c3cncnc3)cs2)c1 (stereo not drawn),.,.,.,.,.,.
CCOC(=O)N1CCC(NC(=O)C2CCN(C(=O)c3cc4oc(C)cc4n3Cc3c(F)cccc3Cl)CC2)CC1,.,.,.,.,.,32
Cn1ccnc1COc1ccc(C=O)cc1,.,.,.,.,.,.
Cc1cc(Cl)c(OCCOCCN2CCCC(C)C2)c(Br)c1 (stereo not drawn),.,62,.,.,.,.
C(=C\c1ccco1)/C1=NN(c2ccccc2)C(c2ccco2)C1 (stereo not drawn),.,.,.,.,.,.
COc1ccc(NS(=O)(=O)c2ccc(C(=O)N3CCCCCC3)cc2)cc1,.,.,18,.,.,23
O=C1c2ccccc2[C@@H]2C[C@@H](O)[C@H](Nc3cccc(Cl)n3)CCN12,.,.,.,.,.,.
CSc1ccc(CN2CCC(n3nccc3NC(=O)C3CCOC3)CC2)cc1 (stereo not drawn),.,.,.,.,.,.
Cc1cc(C)cc(N2C(=O)C3CCCN3C2=S)c1 (stereo not drawn),.,.,17,.,.,.
SMILES,CHO-K1 Ca antag,M1 antag,M1 ag parental,M1 PAM,M1 PAM parental,M1 ag
COc1cccc(C(CNC(=O)C(c2ccccc2)c2ccccc2)N(C)C)c1 (stereo not drawn),.,55,.,.,.,.
CCN(CC)c1nc(C=Cc2ccc(N(C)C)cc2)c2nccnc2n1,44,46,45,.,.,33
COc1cc(C(=O)N2CCN(S(=O)(=O)c3cccc(F)c3)CC2)ccc1OCC(=O)N1CCOCC1,.,.,.,.,.,.
Cc1ccc(-n2c(SCC(=O)NC3CCS(=O)(=O)C3)nc3ccccc3c2=O)c(C)c1 (stereo not drawn),.,.,.,.,.,.
COc1ccc(N2CC(NC(=O)NCCC(C)C)CC2=O)cc1 (stereo not drawn),.,.,.,.,.,.
C=C(C)CN(CC)C(=O)COc1ccc(S(=O)(=O)Nc2ccc(OC)cc2)cc1,.,.,.,.,.,20.6
CCOc1ncccc1C(=O)Nc1cccc(S(=O)(=O)N2CCOCC2)c1,.,.,.,.,.,.
CCOc1cc(C(=O)N[C@@H](C)C(=O)N2CCC3(CC2)NCCc2[nH]cnc23)cc(OCC)c1OCC,.,.,.,.,.,.
Cc1noc(-c2ccccc2)c1NC(=O)Nc1ccc(Cl)cc1,.,41,15,.,.,.
CCNC(=O)C1(C)CCN(C(=O)c2ccc(C#N)cc2)C1 (stereo not drawn),.,.,.,.,.,.
COc1ccc2oc(C(=O)OCC(=O)NC3(C#N)CCCC3)c(C)c2c1,.,.,.,.,.,.
O=C(NC(NNc1ccc([N+](=O)[O-])cc1)(C(F)(F)F)C(F)(F)F)c1ccc(Cl)cc1,.,34,.,.,.,.
CCOC(=O)c1c(C)nc2c(c1-c1cc(OC)c(OC)c(OC)c1)C(=O)c1ccccc1-2,.,.,.,.,.,.
CC(Oc1ccc(C(C)(C)C)cc1)c1ccnc2nc(/N=C/N(C)C)nn12 (stereo not drawn),.,54.1,.,.,.,.
COc1ccc(NC(=O)N2c3ccc(OC)cc3C(C)=CC2(C)C)cc1,25.5,.,.,.,.,.
O=C(O)c1cc(NC(=O)c2ccc3c(c2)C(=O)N(Cc2cccnc2)C3=O)cc(C(=O)O)c1,.,.,.,.,.,.
CSCCC(NS(=O)(=O)c1ccc(C)cc1)C(=O)Nc1ccc(C)cn1 (stereo not drawn),.,.,.,.,.,.
COC(=O)c1ccc(CN2CCCC(CCC(=O)NCc3ccc(C)o3)C2)cc1 (stereo not drawn),.,87,.,.,.,53
COc1ccc(CC(=O)Nc2cccc(-c3nnc(-c4ccccc4)o3)c2)cc1OC,.,29.5,.,.,.,.
O=C1OC(N2C(=O)CC[C@H]2C(=O)NCC2CCCO2)c2ccccc21 (stereo partly drawn),.,102,.,.,.,.
CCn1c(SCC(=O)N2CCOCC2)nc2c([nH]c3ccccc32)c1=O,.,.,.,.,.,.
CN(C)C=Nc1c(Br)cc(Br)c2nonc12,.,.,18,.,.,45
S=C(c1ccc(-c2ccc(Cl)cc2)o1)N1CCCCC1,.,.,.,.,.,.
Cc1sc2nc(CN3CCOCC3)nc(N3CCOCC3)c2c1C,.,.,.,.,.,.
COc1ccc(S(=O)(=O)NCC(=O)N(CC(=O)NCc2ccccc2)Cc2ccco2)cc1,.,.,.,.,.,.
CCC(Oc1ccccc1)C(=O)Nc1ccc(S(=O)(=O)Nc2ncccn2)cc1 (stereo not drawn),.,.,.,.,.,.
CCCCCCN1C=CC(=C/C=C(\C#N)C(=O)OCC)C=C1,43,60,73,.,.,150

# Bioassay records deposited in PubChem by The Scripps Research Institute Molecular Screening Center.
